# According to PubChem BioAssay (NCATS):
# Inconclusive results are not listed. A call without a number means that no potency is given here. Calls of active or inactive are those of the source. Calls come from the whole dose curve; as a rule, active = well fitted cell-killing curve with a large enough effect; inconclusive = small, poorly fitted or top-dose-only effect, or effect the other way; inactive = flat fitted curve, though single readings scatter. Where a SMILES comes first, the peptide text is derived from it. The star is where a group is joined. Cbz = O=C(OCc1ccccc1)*; CH2Cl = ClC*
# What was measured:
# Test in all cases: Primary qHTS to identify gynecologic anti-cancer compounds using libraries of approved drugs and bioactive compounds (AID 1345084); note: nearly all actives have a fitted effect of over 55% in size
# [1] = tested on: CASKI; conditions: Gynecologic cancer cell panel viability, ATPlite luminescence, 48 h; series mostly up to 57.5 µM
# Summary of the method: (§1)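 Five-point cytotoxicity, 48 h drug exposure at 37 C, 5% CO2, on cells seeded 16 h beforehand. ATP content read by ATPlite luminescence.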
# [2] = tested on: HeLa; conditions: Gynecologic cancer cell panel viability, ATPlite luminescence, 48 h; series mostly up to 57.5 µM
# Summary of the method: as §1
# [3] = tested on: Hek293T; conditions: Gynecologic cancer cell panel viability, ATPlite luminescence, 48 h, control line for the selectivity index; series mostly up to 57.5 µM
# Summary of the method: as §1
# [4] = tested on: JEG-3; conditions: Gynecologic cancer cell panel viability, ATPlite luminescence, 48 h; series mostly up to 57.5 µM
# Summary of the method: as §1
# [5] = tested on: Es-2; conditions: Gynecologic cancer cell panel viability, ATPlite luminescence, 48 h; series mostly up to 57.5 µM
# Summary of the method: as §1
# [6] = tested on: OV90; conditions: Gynecologic cancer cell panel viability, ATPlite luminescence, 48 h; series mostly up to 57.5 µM
# Summary of the method: as §1
# Potency is the fitted concentration of half-maximal effect.
structure (smiles),measurement,setting,value
C/C(=N\N=C(N)N)c1cc(NC(=O)CCCCCCCCC(=O)Nc2cc(/C(C)=N/N=C(N)N)cc(/C(C)=N/N=C(N)N)c2)cc(/C(C)=N/N=C(N)N)c1,Potency,[1],inactive
same,Potency,[2],inactive
same,Potency,[3],inactive
same,Potency,[4],inactive
c1ccc(-c2cnn3cc(-c4ccc(OCCN5CCOCC5)cc4)cnc23)cc1,Potency,[1],inactive
same,Potency,[2],inactive
same,Potency,[4],inactive
COC(C)(C)CCn1nc(Nc2c(C)cccc2C)c2cnc(Nc3ccc(OCCN4CCCC4)c(F)c3)nc21,Potency,[5],15.8 µM (active)
same,Potency,[6],14.1 µM (active)
C=C1C(=O)O[C@H]2C[C@@H](C)[C@@H]3CCC(=O)[C@@]3(C)C[C@H]12,Potency,[1],7.94 µM (active)
same,Potency,[2],inactive
same,Potency,[3],25.1 µM (active)
same,Potency,[4],15.8 µM (active)
same,Potency,[6],22.4 µM (active)
Cc1ccc(-c2c(C(=O)CCl)n(CCCO)c3ncnc(N)c23)cc1,Potency,[1],inactive
same,Potency,[2],inactive
same,Potency,[3],inactive
same,Potency,[4],inactive
same,Potency,[6],inactive
C=C1C(=O)OC2/C=C(\COC(C)=O)CC/C=C(\C=O)CC(OC(=O)C(C)CC)C12 (stereo not drawn),Potency,[1],inactive
same,Potency,[2],inactive
same,Potency,[6],inactive
C=C[C@@]1(C)C=C2C(=O)C(O)=C3[C@](C)(C(=O)O)CC[C@@H]4C[C@]34[C@]2(O)C(=O)C1,Potency,[5],10 µM (active)
same,Potency,[2],inactive
same,Potency,[3],11.2 µM (active)
CC(C)C[C@H](NC(=O)CNC(=O)OCc1ccccc1)C(=O)N[C@@H](Cc1ccccc1)C(=O)CCl (Cbz-Gly-Leu-Phe-CH2Cl),Potency,[1],inactive
same,Potency,[2],inactive
same,Potency,[6],inactive
O=C(Nc1ccnc(NC(=O)C2CC2)c1)c1c(Cl)cccc1Cl,Potency,[5],22.4 µM (active)
same,Potency,[2],17.8 µM (active)
CN1CCN(Cc2ccc(NC(=O)Cc3ccc(Oc4cc(NC(=O)C5CC5)ncn4)cc3)cc2C(F)(F)F)CC1,Potency,[5],7.94 µM (active)
same,Potency,[2],7.08 µM (active)
same,Potency,[6],4.47 µM (active)
CN1CC2CN(c3ccc4oc5ccccc5c(=O)c4c3)CC2C1 (stereo not drawn),Potency,[5],inactive
same,Potency,[2],inactive
same,Potency,[3],inactive
same,Potency,[4],inactive
COc1ccc(-c2ccc3c(N4CCOCC4C)nc(N4CCOCC4C)nc3n2)cc1CO (stereo not drawn),Potency,[5],0.282 µM (active)
same,Potency,[3],0.316 µM (active)
same,Potency,[4],inactive
O=C(Nc1ccc(N2C(=O)[C@@H]3[C@H](C2=O)[C@@H]2C=C[C@H]3C2)c(Cl)c1)c1ccccn1,Potency,[2],inactive
CCNC(=O)Nc1ccc(-c2nc3c(c(N4CCOCC4C)n2)CCN(C2COC2)C3)cc1 (stereo not drawn),Potency,[1],inactive
same,Potency,[2],inactive
same,Potency,[3],2.82 µM (active)
same,Potency,[4],inactive
Cc1ccc(NC(=O)C(C)C)cc1C1CCN(Cc2ccc(Oc3ccc(F)c(F)c3)cc2)CC1,Potency,[1],inactive
same,Potency,[2],inactive
same,Potency,[4],inactive
CC(=O)O[C@H]1CC(C)(C)CC2[C@]13CO[C@@]21CCC2[C@@]4(C)CC[C@H](O[C@@H]5OC[C@H](O[C@@H]6O[C@H](CO)[C@@H](O)[C@H](O)[C@H]6O[C@@H]6OC[C@@H](O[C@@H]7O[C@H](CO)[C@@H](O)[C@H](O)[C@H]7O)[C@H](O)[C@H]6O)[C@H](O)[C@H]5O[C@@H]5O[C@H](CO)[C@@H](O)[C@H](O)[C@H]5O)[C@@](C)(CO)C4CC[C@@]2(C)[C@]1(C)C[C@H]3O (stereo partly drawn),"activity change, negative = cytotoxicity",[1],-12% [at 6.55 µM] (inactive)
same,"activity change, negative = cytotoxicity",[2],-20% [at 6.55 µM] (inactive)
same,Potency,[3],2.82 µM (active)
Cc1ccc(C)c(-c2cc(C(F)(F)F)nn2-c2ccc(S(N)(=O)=O)cc2)c1,Potency,[1],inactive
same,Potency,[2],31.6 µM (active)
CCCCCCCCn1cc(CN(CC)CC)c2cc(-c3cnc(N)nc3)ccc21,Potency,[1],inactive
same,Potency,[2],inactive
same,Potency,[3],inactive
same,Potency,[4],inactive
Fc1ccc2[nH]ccc2c1-c1nc(N2CCOCC2)c2sc(CN3CCN(CC4CC4)CC3)cc2n1,Potency,[5],inactive
same,Potency,[2],inactive
same,Potency,[4],20 µM (active)
C=C1C(=O)OC2/C=C(/C)C3=CC(=O)C(C)(CC(OC(=O)/C(C)=C/COC(C)=O)C12)O3 (stereo not drawn),Potency,[5],7.08 µM (active)
same,Potency,[2],inactive
same,Potency,[6],inactive
